Compound activity as filed in PubChem.
This is one part of a sample in which hits are shown more often than they occur.
BL2 CD40 inh: CD40 pathway inhibition in BL2 cells | BL2 NF-kB luciferase reporter, CD40L-induced, 4 h | inhibition, % at 10 µM | 83,000 tested, 0.94% active | AID 1053188;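 active means mean inhibition of at least 50% with a set share of replicates also reaching that level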
Large screens that a line does not name were inactive; ! = not active in a repeat; [ ] = another dose, or the depositor's remark.

FC(F)(F)c1cc(-c2cccs2)nc2nc(N3CCOCC3)sc12	none
c1ccc(CCNc2nc(-c3ccccn3)nc3ccccc23)cc1	BL2 CD40 inh 43
Cc1ccc(S(=O)(=O)Nc2cccc3c2O[C@H](CN(C)C(=O)Nc2ccc(C(F)(F)F)cc2)[C@H](C)CN([C@H](C)CO)C3=O)cc1	none
CN(C)CCCC1(O)c2ccccc2C=Cc2ccccc21	none
Nn1c(-c2ccccn2)nnc1-c1ccccn1	none
O=C(NC1CCCCC1)N1CC2(C1)[C@H](c1ccccc1)[C@H](CO)N2CC1CCCC1	none
CC(=NNC(=S)Nc1ccc(C)cc1)c1ccccn1	BL2 CD40 inh 77
c1ccc(OCCSc2nnc3sc4ccccc4n23)cc1	BL2 CD40 inh 87
O=C(Nc1cccc(F)c1)N1C[C@@H]2N[C@H](C1)C2c1ccc(-c2ccccc2F)cc1 (stereo not given in full)	none
CC1CCCCC12NC(=O)N(CC(=O)Nc1ccc(N3CCCCC3)cc1)C2=O (stereo not given)	none
COc1ccc2c3c([nH]c2c1)[C@H](CO)N(S(C)(=O)=O)CC31CN(CC2CCOCC2)C1	none
Cc1ccccc1S(=O)(=O)N1[C@H](C#N)[C@H](c2ccc(C#CC3CCCCC3)cc2)[C@H]1CO	BL2 CD40 inh 48
O=C(COc1cccnc1[N+](=O)[O-])Nc1ncc(Cl)cc1Cl	none
O=C(C[C@H]1CC[C@H]2NC[C@@H](O)COC[C@@H]2O1)NCc1ccc2c(c1)OCO2	none
C[C@@H](NC(=O)C[C@H]1C=C[C@H](NC(=O)c2cccnc2)[C@H](CO)O1)c1ccccc1	none
CN1CCN(C(=O)C[C@@H]2CC[C@@H]3[C@H](COC[C@H](O)CN3C(=O)c3ccccc3F)O2)CC1	none
COc1cc2c(cc1OC)C1Cc3ccc(OC)c(OC)c3CN1CC2 (stereo not given)	none
COc1cc2c(cc1OC)C(=O)N(C)CC2	none
CN1[C@@H](CO)[C@@H]2c3ccccc3N(C(=O)Nc3cc(F)ccc3F)C[C@@H]21	none
O=C1CCC(C2CCc3cc(O)ccc3C2)C1 (stereo not given)	none
C[C@H](CO)N1C[C@H](C)[C@H](CN(C)C(=O)Nc2ccccc2)Oc2cc(-c3cccc(C(=O)N(C)C)c3)ccc2S1(=O)=O	none
CC=Cc1ccc2n(c1=O)C[C@@H]1[C@@H](CO)[C@H](C(=O)NCCc3cn(C)cn3)[C@H]2N1C(=O)CC1CC1 (mixture of isomers)	none
c1ccc(CN2CCN(c3nc(-c4ccccn4)nc4ccccc34)CC2)cc1	none
COc1ccccc1NC(=O)N1C[C@H]2[C@@H](c3ccccc31)[C@H](CO)N2C(=O)C1CC1	none
O=C(C1CCCC1)N1CC(=O)N2[C@H](C1)[C@@H](c1ccc(C#CCc3ccccc3)cc1)[C@@H]2CO	BL2 CD40 inh 51.1
O=C(C[C@@H]1C[C@@H]2c3cc(NC(=O)c4ccc5c(c4)OCO5)ccc3O[C@@H]2[C@H](CO)O1)NCC(F)(F)F	none
CO[C@H](CN(C)S(=O)(=O)c1ccc(F)cc1)[C@@H](C)CN(Cc1ccccc1Cl)[C@@H](C)CO	none
COc1ccc(NC(=O)N2C[C@@H]3N[C@H](C2)C3c2ccc(-c3cccc(OC)c3)cc2)cc1 (stereo not given in full)	none
CO[C@@H]1CN(C)C(=O)c2cc(NC(=O)C3CCOCC3)ccc2OC[C@H](C)N(CC2CC2)C[C@H]1C	none
COc1ccc(C(=O)N2CCOCC2)cc1S(=O)(=O)N(C)Cc1ccccc1	none
CCCc1cc(C(=O)Nc2cccc(-c3nn[nH]n3)c2)sc1C	none
Cc1cc(C(=O)Nc2cc(S(C)(=O)=O)ccc2Cl)no1	none
COc1ccc(NC(=O)N2C[C@@H]3N[C@H](C2)C3c2ccc(-c3ccncc3)cc2)cc1 (stereo not given in full)	none
Cc1noc(C)c1S(=O)(=O)N(C)C[C@H]1OCc2ccccc2-c2c(n(C)c3ccccc23)C(=O)N([C@H](C)CO)C[C@H]1C	BL2 CD40 inh 50.8[25 µM]
C[C@H]1CN([C@@H](C)CO)C(=O)Cc2cc(NS(=O)(=O)c3ccc(F)cc3)ccc2O[C@H]1CN(C)Cc1ccncc1	none
Cc1noc(C)c1S(=O)(=O)N(C)C[C@H]1OCc2ccccc2-c2c(n(C)c3ccccc23)C(=O)N([C@@H](C)CO)C[C@H]1C	BL2 CD40 inh 65.2[25 µM]
O=C(Nc1nnc(C2CCCCC2)s1)C1CC(=O)N(c2ccccc2)C1 (stereo not given)	none
CS(=O)(=O)c1ccc(Cl)c(NC(=O)C2CCCN(C(=O)c3ccc(Cl)cc3)C2)c1 (stereo not given)	none
CS(=O)(=O)c1ccc(C(=O)OCC(=O)NC(=O)C2COc3ccccc3O2)cc1[N+](=O)[O-] (stereo not given)	BL2 CD40 inh 95
C[C@@H]1CCCCO[C@H](CN(C)S(C)(=O)=O)[C@@H](C)CN([C@H](C)CO)C(=O)c2cc(NC(=O)NC3CCCCC3)ccc2O1	none
COC(=O)c1ccc(CSc2nc3ccccc3c(=O)n2-c2ccccc2)o1	none
Cc1ccccc1S(=O)(=O)N1[C@H](C#N)[C@H](c2ccc(C#CC3CCCC3)cc2)[C@@H]1CO	none
O=C(C1CCOCC1)N1CC(=O)N2[C@H](CO)[C@@H](c3ccc(C#CCc4ccccc4)cc3)[C@H]2C1	none
O=C(NCCCN1CCCC1=O)c1cc2nc(-c3ccco3)cc(C(F)(F)F)n2n1	none
C[C@H]1CN(C)C(=O)c2cc(N(C)C)ccc2O[C@@H]1CN(C)S(C)(=O)=O	none
O=C(CNC(=O)C1CCCCC1)OCC(=O)c1ccc(F)cc1	none
c1ccc(-c2ccccn2)nc1	none
CN1CCN(C(=O)C[C@@H]2CC[C@H]3[C@@H](COC[C@@H](O)CN3C(=O)Nc3ccc4c(c3)OCO4)O2)CC1	BL2 CD40 inh active[25 µM]
COC(C(=O)Nc1ccc(S(=O)(=O)N2CCCCC2)cc1)c1ccccc1 (stereo not given)	none
Cc1ccccc1S(=O)(=O)N1C[C@@H]2N[C@H](C1)C2c1ccc(-c2cccc(C#N)c2)cc1 (stereo not given in full)	BL2 CD40 inh 54![25 µM]
O=C(c1cc(-c2ccc(O)cc2)on1)N1CCCCCC1	none
CCS(=O)(=O)Nc1ccc2c(c1)C(=O)N(C)[C@@H]1CC[C@H](CC(=O)NC3CCCCC3)O[C@@H]1CO2	none
COc1ccc2c(c1)CCc1c(C(=O)NCc3ccc(F)cc3)noc1-2	none
CN(C)C(=O)c1cccc(-c2ccccc2[C@@H]2[C@@H](C#N)N(C(=O)C3CCC3)[C@H]2CO)c1	none
CCN(CC)CCCNc1nc2ccccc2c2[nH]c3ccc(OC)cc3c12	BL2 CD40 inh 103
O=S(=O)(c1cccc2cnccc12)N1CCNCC1	BL2 CD40 inh 53[25 µM]
Cc1ccnc(NC(=O)c2ccc3c(c2)C(=O)N(CC2CCCO2)C3=O)c1 (stereo not given)	none
COC(=O)c1ccc(CSc2nnc3c(Cl)cc(Cl)cn23)o1	BL2 CD40 inh 67
CO[C@@H]1CN(C)C(=O)c2cc(NS(C)(=O)=O)ccc2OC[C@H](C)N(Cc2cncnc2)C[C@@H]1C	none
COc1cc(C(=O)NNC(=O)/C=C/c2ccccc2)cc(OC)c1OC	none
CN1c2ccc(Br)cc2[C@H]2[C@H](CCN2S(=O)(=O)c2ccc(F)cc2)[C@H]1CO	none
CO[C@@H]1CN(C)C(=O)c2cc(NC(=O)C3CC3)ccc2OC[C@@H](C)N(C(=O)C2CCOCC2)C[C@H]1C	none
CCN1CC(=O)N2[C@H](CO)[C@H](c3ccc(Br)cc3)[C@@H]2C1	none
C[C@H](CO)N1C[C@H](C)[C@@H](CN(C)CC2CCCC2)OCc2cnnn2CCCC1=O	none
O=C(C[C@H]1C[C@@H]2c3cc(NC(=O)C4CCC4)ccc3O[C@@H]2[C@H](CO)O1)NCc1ccccn1	none
C[C@@H]1CN([C@H](C)CO)C(=O)c2ccccc2-c2ccccc2CO[C@@H]1CN(C)C(=O)c1cc(Cl)cc(Cl)c1	BL2 CD40 inh 66[25 µM]
CCN1CCN(c2ccc(Nc3ccnc4ccccc34)cc2)CC1	none
CC(=O)N1CC[C@@H]2[C@@H](CO)Nc3ccc(-c4ccccc4)cc3[C@@H]21	none
C[C@H]1CN([C@@H](C)CO)C(=O)c2c(c3ccccc3n2C)-c2ccccc2CO[C@H]1CN(C)S(=O)(=O)c1ccccc1	none
CC(C)NC(=O)N(C)C[C@H]1Oc2c(NS(C)(=O)=O)cccc2C(=O)N(C)C[C@@H]1C	none
C[C@@H]1CN([C@@H](C)CO)C(=O)c2ccccc2-c2ccccc2CO[C@@H]1CN(C)S(=O)(=O)c1cccc(F)c1	none
O=C(c1cccc(F)c1)N1CC[C@@H]2[C@@H](CO)Nc3ccc(-c4ccc(F)cc4)cc3[C@@H]21	none
CS(=O)(=O)N1[C@H](C#N)[C@H](c2ccc(C#CC3CCCCC3)cc2)[C@@H]1CO	none
CCOC(=O)c1c(C)c(C(=O)N2CCN(c3ccccc3)CC2)c(C)n1C	none
O=C1C=CC2C3C(=O)N(c4ccccc4)C(=O)C3C1N2Cc1ccccc1 (stereo not given)	BL2 CD40 inh 100.0
